# Experimental data published in PMC7862700, “An all-to-all approach to the identification of sequence-specific readers for epigenetic DNA modifications on cytosine”.
# Key:
# Experiment in all cases: DAPPL (digital affinity profiling via proximity ligation, sequencing); 10 mM Tris-HCl pH 7.5, 50 mM NaCl, 1 mM DTT, 4% glycerol, room temperature, 30 min; GST-TFs on glutathione beads, 16-mer random dsDNA library, 0.1% formaldehyde crosslink after washing; high values mean tight binding
# FLI1 = target: T1, FLI1 (Homo sapiens, UniProt Q01543 1-452); settings: protein: recombinant; tags: N-terminal GST; dsDNA, one strand shown
# T1 sequence: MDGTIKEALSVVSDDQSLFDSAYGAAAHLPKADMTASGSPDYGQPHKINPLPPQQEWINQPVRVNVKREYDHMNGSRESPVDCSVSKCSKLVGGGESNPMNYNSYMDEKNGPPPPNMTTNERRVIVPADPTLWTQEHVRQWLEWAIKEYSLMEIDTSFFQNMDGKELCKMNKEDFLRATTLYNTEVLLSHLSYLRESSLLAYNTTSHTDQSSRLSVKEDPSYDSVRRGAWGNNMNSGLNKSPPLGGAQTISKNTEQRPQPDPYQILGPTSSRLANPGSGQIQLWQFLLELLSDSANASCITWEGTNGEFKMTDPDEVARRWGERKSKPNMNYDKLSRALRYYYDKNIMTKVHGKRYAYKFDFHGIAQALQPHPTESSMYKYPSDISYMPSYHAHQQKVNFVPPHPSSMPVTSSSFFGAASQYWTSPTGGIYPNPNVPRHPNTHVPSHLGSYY
# Summary of the method: (§1)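 GST fusions of human transcription factors were expressed in yeast and captured with glutathione beads. Once given DNA barcodes and pooled alongside a tag-only sample, they were incubated for 30 min at room temperature with 200 nmole of a random double-stranded 16-mer DNA library in Tris/NaCl/DTT/glycerol buffer, then washed, crosslinked (0.1% formaldehyde), proximity-ligated, PCR-amplified and sequenced on an Illumina NextSeq500. The binding signal of each hexamer is its read frequency for a factor divided by its frequency for the tag-only sample.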
# ELK1 = target: T2, ELK1 (Homo sapiens, UniProt P19419 1-428); settings: protein: recombinant; tags: N-terminal GST; dsDNA, one strand shown
# T2 sequence: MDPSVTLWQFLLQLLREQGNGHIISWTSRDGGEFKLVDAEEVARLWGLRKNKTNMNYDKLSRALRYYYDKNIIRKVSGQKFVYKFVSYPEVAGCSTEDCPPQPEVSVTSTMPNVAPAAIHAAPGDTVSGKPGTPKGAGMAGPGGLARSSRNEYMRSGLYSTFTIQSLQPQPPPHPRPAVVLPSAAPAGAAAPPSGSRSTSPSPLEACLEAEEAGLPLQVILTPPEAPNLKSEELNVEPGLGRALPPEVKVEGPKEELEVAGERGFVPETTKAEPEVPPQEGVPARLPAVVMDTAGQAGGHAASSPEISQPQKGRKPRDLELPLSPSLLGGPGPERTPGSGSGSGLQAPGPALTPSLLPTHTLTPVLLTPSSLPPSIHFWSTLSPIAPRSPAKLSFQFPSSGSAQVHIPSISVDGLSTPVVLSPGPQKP
# Summary of the method: as §1
# GABPA = target: T3, GABPA (Homo sapiens, UniProt Q06546 1-454); settings: protein: recombinant; tags: N-terminal GST; dsDNA, one strand shown
# T3 sequence: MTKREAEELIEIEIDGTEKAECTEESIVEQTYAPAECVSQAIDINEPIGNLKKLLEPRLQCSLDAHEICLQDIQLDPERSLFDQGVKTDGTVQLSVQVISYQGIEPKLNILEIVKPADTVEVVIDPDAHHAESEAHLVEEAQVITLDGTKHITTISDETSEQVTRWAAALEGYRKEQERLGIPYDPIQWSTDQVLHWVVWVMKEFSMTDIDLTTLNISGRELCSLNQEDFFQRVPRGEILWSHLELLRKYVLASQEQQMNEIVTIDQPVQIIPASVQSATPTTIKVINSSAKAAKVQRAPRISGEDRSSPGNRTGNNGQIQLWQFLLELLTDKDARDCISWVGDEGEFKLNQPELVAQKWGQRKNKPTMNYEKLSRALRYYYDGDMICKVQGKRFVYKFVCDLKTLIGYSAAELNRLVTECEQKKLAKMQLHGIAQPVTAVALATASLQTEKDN
# Summary of the method: as §1
# ERG = target: T4, ERG (Homo sapiens, UniProt P11308 1-479); settings: protein: recombinant; tags: N-terminal GST; dsDNA, one strand shown
# T4 sequence: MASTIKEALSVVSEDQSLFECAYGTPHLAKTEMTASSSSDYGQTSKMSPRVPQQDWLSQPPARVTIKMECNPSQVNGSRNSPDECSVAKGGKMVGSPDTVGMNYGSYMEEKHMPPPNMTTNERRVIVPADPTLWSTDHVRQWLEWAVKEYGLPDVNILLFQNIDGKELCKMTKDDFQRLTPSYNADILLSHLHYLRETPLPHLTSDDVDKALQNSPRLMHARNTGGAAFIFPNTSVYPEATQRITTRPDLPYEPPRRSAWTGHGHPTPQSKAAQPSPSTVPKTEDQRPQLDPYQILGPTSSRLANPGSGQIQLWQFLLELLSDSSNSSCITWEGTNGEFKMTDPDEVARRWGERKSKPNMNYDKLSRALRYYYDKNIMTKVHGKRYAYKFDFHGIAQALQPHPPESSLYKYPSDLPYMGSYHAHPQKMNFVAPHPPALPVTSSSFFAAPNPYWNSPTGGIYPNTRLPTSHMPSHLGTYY
# Summary of the method: as §1
# ELF1 = ELF1 (Homo sapiens, UniProt P32519 1-619); settings: protein: recombinant; tags: N-terminal GST; dsDNA, one strand shown
# ELF1, sequence (P32519 whole entry): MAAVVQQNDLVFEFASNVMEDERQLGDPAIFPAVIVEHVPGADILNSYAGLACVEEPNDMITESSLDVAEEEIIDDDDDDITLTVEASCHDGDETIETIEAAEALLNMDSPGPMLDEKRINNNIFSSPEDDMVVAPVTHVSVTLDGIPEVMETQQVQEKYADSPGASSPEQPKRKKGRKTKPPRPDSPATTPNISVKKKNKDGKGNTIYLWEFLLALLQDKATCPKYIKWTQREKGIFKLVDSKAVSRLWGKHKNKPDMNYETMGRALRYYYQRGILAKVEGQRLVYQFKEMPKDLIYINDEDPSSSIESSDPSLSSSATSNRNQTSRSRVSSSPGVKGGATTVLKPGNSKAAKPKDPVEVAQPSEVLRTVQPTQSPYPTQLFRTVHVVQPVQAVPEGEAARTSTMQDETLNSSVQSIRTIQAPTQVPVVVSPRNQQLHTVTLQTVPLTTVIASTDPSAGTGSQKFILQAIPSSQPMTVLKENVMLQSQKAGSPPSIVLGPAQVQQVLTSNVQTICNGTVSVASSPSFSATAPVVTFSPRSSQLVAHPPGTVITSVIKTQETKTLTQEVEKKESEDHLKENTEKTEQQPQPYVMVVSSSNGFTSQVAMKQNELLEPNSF
# Summary of the method: as §1
# EHF = target: T5, EHF (Homo sapiens, UniProt Q9NZC4 1-300); settings: protein: recombinant; tags: N-terminal GST; dsDNA, one strand shown
# T5 sequence: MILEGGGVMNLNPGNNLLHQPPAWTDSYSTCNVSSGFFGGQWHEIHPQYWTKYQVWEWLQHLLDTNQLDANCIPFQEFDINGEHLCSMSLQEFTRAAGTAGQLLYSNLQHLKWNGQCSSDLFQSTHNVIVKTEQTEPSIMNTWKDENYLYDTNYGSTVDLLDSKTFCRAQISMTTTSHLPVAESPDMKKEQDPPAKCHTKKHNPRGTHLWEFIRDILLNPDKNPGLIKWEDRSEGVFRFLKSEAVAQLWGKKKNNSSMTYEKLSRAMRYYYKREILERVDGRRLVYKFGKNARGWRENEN
# Summary of the method: as §1
# SPI1 = SPI1 (Homo sapiens, UniProt P17947 1-270); settings: protein: recombinant; tags: N-terminal GST; dsDNA, one strand shown
# Summary of the method: as §1
# SPIB = SPIB (Homo sapiens, UniProt Q01892 1-262); settings: protein: recombinant; tags: N-terminal GST; dsDNA, one strand shown
# SPIB, sequence (Q01892 whole entry): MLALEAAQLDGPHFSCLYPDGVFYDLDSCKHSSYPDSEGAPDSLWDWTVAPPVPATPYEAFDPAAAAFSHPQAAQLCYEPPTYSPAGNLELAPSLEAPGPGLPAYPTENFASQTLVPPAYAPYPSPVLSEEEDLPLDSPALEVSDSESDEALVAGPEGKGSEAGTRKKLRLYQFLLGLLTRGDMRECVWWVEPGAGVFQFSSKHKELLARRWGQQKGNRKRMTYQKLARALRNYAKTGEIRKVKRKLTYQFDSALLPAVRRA
# Summary of the method: as §1
# ELK3 = target: T6, ELK3 (Homo sapiens, UniProt P41970 1-407); settings: protein: recombinant; tags: N-terminal GST; dsDNA, one strand shown
# T6 sequence: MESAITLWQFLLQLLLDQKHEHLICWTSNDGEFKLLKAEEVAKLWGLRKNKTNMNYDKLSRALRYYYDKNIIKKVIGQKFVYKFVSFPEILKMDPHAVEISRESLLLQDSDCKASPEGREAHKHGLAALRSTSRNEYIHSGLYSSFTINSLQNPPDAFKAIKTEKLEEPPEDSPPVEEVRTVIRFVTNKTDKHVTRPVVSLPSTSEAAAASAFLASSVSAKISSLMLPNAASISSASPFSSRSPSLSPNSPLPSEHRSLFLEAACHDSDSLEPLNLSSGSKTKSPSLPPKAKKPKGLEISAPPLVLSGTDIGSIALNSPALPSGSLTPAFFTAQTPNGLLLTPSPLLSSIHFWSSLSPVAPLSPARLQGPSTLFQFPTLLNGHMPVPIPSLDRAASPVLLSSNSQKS
# Summary of the method: as §1
# FEV = target: T7, FEV (Homo sapiens, UniProt Q99581 1-238); settings: protein: recombinant; tags: N-terminal GST; dsDNA, one strand shown
# T7 sequence: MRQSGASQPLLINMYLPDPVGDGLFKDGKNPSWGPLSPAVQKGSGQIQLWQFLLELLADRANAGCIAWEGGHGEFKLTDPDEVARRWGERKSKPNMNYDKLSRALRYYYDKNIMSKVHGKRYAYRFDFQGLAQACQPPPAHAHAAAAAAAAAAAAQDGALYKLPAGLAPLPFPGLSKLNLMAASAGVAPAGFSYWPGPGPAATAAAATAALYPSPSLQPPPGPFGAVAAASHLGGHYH
# Summary of the method: as §1
# ETV5 = ETV5 (Homo sapiens, UniProt P41161 1-510); settings: protein: recombinant; tags: N-terminal GST; dsDNA, one strand shown
# ETV5, sequence (P41161 whole entry): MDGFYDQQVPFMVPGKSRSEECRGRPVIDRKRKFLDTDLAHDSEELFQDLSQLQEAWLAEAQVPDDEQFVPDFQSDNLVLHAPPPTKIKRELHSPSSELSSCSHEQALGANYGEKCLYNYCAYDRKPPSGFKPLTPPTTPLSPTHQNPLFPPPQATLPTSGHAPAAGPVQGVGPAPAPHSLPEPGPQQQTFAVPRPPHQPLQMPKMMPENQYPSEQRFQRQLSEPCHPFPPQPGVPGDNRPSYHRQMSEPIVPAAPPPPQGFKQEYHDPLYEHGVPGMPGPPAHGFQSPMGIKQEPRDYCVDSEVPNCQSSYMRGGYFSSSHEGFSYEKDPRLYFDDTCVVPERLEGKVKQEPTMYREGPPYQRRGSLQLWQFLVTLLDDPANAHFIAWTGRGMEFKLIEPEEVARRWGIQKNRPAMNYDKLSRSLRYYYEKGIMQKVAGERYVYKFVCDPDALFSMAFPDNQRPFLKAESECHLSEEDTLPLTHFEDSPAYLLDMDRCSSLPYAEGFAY
# Summary of the method: as §1
# HSF1 = HSF1 (Homo sapiens, UniProt Q00613 1-529); settings: protein: recombinant; tags: N-terminal GST; chain copies: 3; dsDNA, one strand shown
# HSF1, sequence (Q00613 whole entry): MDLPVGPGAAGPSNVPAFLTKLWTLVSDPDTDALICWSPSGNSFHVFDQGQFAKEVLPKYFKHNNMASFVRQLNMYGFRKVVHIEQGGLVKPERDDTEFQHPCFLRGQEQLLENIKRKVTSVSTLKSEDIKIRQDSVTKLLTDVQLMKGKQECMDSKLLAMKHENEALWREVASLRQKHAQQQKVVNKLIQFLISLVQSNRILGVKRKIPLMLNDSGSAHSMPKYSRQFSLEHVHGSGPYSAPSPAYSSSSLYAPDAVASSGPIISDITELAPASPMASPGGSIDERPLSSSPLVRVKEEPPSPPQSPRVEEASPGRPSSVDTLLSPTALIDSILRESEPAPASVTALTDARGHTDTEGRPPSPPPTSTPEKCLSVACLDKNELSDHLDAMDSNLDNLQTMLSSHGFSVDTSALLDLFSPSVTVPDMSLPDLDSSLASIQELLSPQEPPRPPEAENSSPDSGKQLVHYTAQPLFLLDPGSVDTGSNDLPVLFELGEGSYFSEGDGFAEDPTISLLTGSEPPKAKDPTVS
# Summary of the method: as §1
# SPIC = target: T8, SPIC (Homo sapiens, UniProt Q8N5J4 1-248); settings: protein: recombinant; tags: N-terminal GST; dsDNA, one strand shown
# T8 sequence: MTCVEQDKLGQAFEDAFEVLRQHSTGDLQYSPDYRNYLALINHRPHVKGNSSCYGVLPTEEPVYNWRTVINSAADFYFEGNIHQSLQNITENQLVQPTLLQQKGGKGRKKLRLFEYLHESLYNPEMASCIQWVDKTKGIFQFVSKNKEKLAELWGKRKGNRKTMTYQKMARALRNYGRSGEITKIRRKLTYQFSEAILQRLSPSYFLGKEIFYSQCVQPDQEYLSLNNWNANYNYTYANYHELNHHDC
# Summary of the method: as §1
# ELF4 = ELF4 (Homo sapiens, UniProt Q99607 1-663); settings: protein: recombinant; tags: N-terminal GST; dsDNA, one strand shown
# ELF4, sequence (Q99607 whole entry): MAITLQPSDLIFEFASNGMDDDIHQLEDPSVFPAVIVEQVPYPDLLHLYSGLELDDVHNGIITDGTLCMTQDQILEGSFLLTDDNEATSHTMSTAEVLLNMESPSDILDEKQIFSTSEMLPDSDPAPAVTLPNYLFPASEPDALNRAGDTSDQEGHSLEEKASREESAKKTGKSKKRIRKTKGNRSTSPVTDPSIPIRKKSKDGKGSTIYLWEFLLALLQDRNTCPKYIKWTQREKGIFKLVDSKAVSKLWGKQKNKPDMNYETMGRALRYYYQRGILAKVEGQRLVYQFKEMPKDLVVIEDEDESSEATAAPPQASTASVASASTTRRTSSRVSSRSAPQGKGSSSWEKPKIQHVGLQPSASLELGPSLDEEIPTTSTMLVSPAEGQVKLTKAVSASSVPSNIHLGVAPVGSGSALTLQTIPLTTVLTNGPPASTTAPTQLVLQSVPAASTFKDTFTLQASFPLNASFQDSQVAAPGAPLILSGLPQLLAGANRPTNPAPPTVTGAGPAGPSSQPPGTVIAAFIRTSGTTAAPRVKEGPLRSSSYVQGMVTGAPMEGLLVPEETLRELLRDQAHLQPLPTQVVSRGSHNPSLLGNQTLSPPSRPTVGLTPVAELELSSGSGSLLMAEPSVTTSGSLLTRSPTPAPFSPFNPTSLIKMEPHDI
# Summary of the method: as §1
# ELK4 = target: T9, ELK4 (Homo sapiens, UniProt P28324-2 1-405); settings: protein: recombinant; tags: N-terminal GST; dsDNA, one strand shown
# T9 sequence: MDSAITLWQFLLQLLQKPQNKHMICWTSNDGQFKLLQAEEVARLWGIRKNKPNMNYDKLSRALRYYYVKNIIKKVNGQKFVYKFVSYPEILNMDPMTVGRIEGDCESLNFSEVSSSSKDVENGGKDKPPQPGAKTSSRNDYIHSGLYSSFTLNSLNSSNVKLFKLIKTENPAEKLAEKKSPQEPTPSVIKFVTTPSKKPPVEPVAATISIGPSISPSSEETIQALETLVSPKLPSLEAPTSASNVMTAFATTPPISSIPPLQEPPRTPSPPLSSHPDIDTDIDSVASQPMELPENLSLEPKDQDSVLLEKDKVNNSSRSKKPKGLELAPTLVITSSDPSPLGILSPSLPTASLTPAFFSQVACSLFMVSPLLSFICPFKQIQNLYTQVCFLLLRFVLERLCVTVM
# Summary of the method: as §1
# ETV2 = target: T10, ETV2 (Homo sapiens, UniProt O00321 1-342); settings: protein: recombinant; tags: N-terminal GST; dsDNA, one strand shown
# T10 sequence: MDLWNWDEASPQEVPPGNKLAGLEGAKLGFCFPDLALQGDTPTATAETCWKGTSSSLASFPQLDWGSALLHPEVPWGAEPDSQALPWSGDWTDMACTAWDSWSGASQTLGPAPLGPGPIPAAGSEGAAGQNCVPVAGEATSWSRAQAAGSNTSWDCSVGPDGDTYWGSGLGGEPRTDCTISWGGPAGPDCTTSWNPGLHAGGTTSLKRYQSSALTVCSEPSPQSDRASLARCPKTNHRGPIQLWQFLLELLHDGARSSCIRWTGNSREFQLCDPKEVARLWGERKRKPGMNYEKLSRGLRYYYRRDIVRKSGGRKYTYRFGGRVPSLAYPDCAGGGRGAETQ
# Summary of the method: as §1
# ELF3 = target: T11, ELF3 (Homo sapiens, UniProt P78545 1-371); settings: protein: recombinant; tags: N-terminal GST; dsDNA, one strand shown
# T11 sequence: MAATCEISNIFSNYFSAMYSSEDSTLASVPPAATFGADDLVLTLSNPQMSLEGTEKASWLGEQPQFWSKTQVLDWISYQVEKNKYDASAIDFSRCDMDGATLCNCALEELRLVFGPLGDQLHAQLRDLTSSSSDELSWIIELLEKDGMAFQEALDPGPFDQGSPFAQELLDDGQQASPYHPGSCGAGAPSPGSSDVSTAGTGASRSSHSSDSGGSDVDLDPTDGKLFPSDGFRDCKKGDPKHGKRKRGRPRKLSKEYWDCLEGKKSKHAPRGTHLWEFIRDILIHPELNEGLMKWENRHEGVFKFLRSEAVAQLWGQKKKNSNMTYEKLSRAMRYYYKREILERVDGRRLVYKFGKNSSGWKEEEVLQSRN
# Summary of the method: as §1
# CRX = CRX (Homo sapiens, UniProt O43186 1-299); settings: protein: recombinant; tags: N-terminal GST; dsDNA, one strand shown
# CRX, sequence (O43186 whole entry): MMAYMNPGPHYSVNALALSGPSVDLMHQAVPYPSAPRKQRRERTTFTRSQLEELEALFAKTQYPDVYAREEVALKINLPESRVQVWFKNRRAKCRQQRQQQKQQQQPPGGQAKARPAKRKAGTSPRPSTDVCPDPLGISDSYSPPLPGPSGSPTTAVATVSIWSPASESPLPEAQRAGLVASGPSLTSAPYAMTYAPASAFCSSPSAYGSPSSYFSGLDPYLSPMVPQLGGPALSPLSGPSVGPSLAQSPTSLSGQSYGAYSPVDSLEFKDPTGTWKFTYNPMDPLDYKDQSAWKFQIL
# Summary of the method: as §1
# ETV1 = ETV1 (Homo sapiens, UniProt P50549 1-477); settings: protein: recombinant; tags: N-terminal GST; dsDNA, one strand shown
# ETV1, sequence (P50549 whole entry): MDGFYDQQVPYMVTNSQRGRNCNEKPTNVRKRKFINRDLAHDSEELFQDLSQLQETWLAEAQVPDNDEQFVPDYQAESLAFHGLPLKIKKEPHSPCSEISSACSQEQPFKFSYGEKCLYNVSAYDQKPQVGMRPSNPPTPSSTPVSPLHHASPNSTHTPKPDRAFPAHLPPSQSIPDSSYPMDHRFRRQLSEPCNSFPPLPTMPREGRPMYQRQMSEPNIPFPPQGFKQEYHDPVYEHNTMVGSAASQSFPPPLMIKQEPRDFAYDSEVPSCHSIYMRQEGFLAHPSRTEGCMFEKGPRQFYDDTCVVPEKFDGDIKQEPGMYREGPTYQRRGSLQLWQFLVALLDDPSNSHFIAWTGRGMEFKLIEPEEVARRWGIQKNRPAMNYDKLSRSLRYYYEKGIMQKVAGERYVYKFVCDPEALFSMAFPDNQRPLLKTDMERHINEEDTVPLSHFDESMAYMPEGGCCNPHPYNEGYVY
# Summary of the method: as §1
sequence,measurement,setting,value
AAACTT,binding signal,FLI1,"1.27 fold enrichment (6-mer frequency, TF over GST control)"
same,binding signal,ELK1,"1.22 fold enrichment (6-mer frequency, TF over GST control)"
same,binding signal,GABPA,"1.31 fold enrichment (6-mer frequency, TF over GST control)"
same,binding signal,ERG,"1.24 fold enrichment (6-mer frequency, TF over GST control)"
same,binding signal,ELF1,"1.24 fold enrichment (6-mer frequency, TF over GST control)"
same,binding signal,EHF,"1.31 fold enrichment (6-mer frequency, TF over GST control)"
same,binding signal,SPI1,"1.24 fold enrichment (6-mer frequency, TF over GST control)"
same,binding signal,SPIB,"1.25 fold enrichment (6-mer frequency, TF over GST control)"
same,binding signal,ELK3,"1.3 fold enrichment (6-mer frequency, TF over GST control)"
same,binding signal,FEV,"1.3 fold enrichment (6-mer frequency, TF over GST control)"
same,binding signal,ETV5,"1.22 fold enrichment (6-mer frequency, TF over GST control)"
same,binding signal,HSF1,"1.37 fold enrichment (6-mer frequency, TF over GST control)"
same,binding signal,SPIC,"1.36 fold enrichment (6-mer frequency, TF over GST control)"
same,binding signal,ELF4,"1.26 fold enrichment (6-mer frequency, TF over GST control)"
same,binding signal,ELK4,"1.23 fold enrichment (6-mer frequency, TF over GST control)"
same,binding signal,ETV2,"1.28 fold enrichment (6-mer frequency, TF over GST control)"
same,binding signal,ELF3,"1.13 fold enrichment (6-mer frequency, TF over GST control)"
same,binding signal,CRX,"1.21 fold enrichment (6-mer frequency, TF over GST control)"
same,binding signal,ETV1,"1.27 fold enrichment (6-mer frequency, TF over GST control)"
